High-throughput results from PubChem.
Rows were chosen to be rich in hits. Some 4.7% of all compounds tested hit in one or more screens of this group.
D3 ag = qHTS of D3 Dopamine Receptor Agonist: qHTS; D3R DiscoveRx beta-arrestin cells, luminescence, 90 min; AID 652048, 2013; max activation, %; 0.58% of 410,000 active; in the data active means max activation above about 30%; further: 0% is about no effect
Target sequence (P35462 whole entry, looked up): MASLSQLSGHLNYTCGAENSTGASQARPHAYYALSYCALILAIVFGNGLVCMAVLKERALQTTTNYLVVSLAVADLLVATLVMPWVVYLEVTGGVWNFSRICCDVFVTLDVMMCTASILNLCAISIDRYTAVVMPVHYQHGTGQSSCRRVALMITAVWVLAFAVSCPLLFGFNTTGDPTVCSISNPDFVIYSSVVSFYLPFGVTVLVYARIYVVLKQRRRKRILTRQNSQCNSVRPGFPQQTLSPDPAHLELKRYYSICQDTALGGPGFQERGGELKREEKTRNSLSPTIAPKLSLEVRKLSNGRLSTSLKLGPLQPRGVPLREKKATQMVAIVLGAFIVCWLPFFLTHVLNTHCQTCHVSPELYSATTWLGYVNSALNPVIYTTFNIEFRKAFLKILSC
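Cells at 1500/well, incubated overnight, then treated with pinned compounds (dopamine as control) for 90 min at 37 degrees C. DiscoveRx reagent added for 30 - 60 minutes at room temperature; luminescence read.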
ATXN2 expr inh = Primary qHTS for Inhibitors of ATXN expression; HEK-293 ATXN2-luciferase reporter, luminescence, 24 h; Potency, µM (highest dose often 57 µM), inactives show at the highest dose activity change, negative = inhibition, usual class: inhibitors; 0.72% of 360,000 active; further: potency means the concentration at half of the fitted maximal effect; on the % scale 0 is the no-effect control and ±100 the full control effect; nearly all actives have a fitted effect of over 55% in size
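qHTS (up to 57 uM final) was run with 24 h compound exposure of reporter cells at 37 °C. Each well was multiplexed: SteadyGlo luminescence measured ATXN2-luciferase expression after a fluorogenic Gly-Phe-AFC viability readout (25 uM final).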
S2 tox = Viability Counterscreen for Primary qHTS for Inhibitors of ATXN expression | S2 cells (HEK-293 line with an ATXN2-luciferase reporter) viability, CellTiter-Fluor protease fluorescence, 24 h | Potency, µM (series often up to 56.7 µM), hits mostly cytotoxic | 0.49% of 400,000 active | AID 651635, 2014; further: potency means the concentration at half of the fitted maximal effect; nearly all actives have a fitted effect of over 40% in size
HepG2 viability = qHTS for Inhibitors of TGF-b: Cytotox Counterscreen. HepG2 CAGA-GFP viability, ATP luminescence, 18 h. Potency, µM (series often up to 46.1 µM), without a hit: at the highest dose activity change, negative = cytotoxicity, actives largely listed as cytotoxic. 0.76% of 410,000 active. AID 588856, 2011; further: potency means the concentration at half of the fitted maximal effect
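CellTiter-Glo luminescence gave cytotoxicity after 18 hours at 37 degrees C. The cells were HepG2 CAGA-GFP in 1% FBS DMEM, stimulated with 500 pg/mL TGF-beta after compound addition. %Activity was normalised to no-cell wells (complete cell-killing) and DMSO (no toxicity), and curves were fitted and classified.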
DRD3 antagonist = qHTS of D3 Dopamine Receptor Antagonist: qHTS; D(3) dopamine receptor (Homo sapiens), P35462; D3R cells, DiscoveRx beta-arrestin luminescence, antagonist mode; hits give low values; max response, negative = inhibition, %; 2.5% of 360,000 active; AID 652054, 2013; in the data active means max response below about -50%; inconclusive means no clear call, values can overlap the other calls; further: on the % scale 0 is the no-effect control and ±100 the full control effect
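Cells expressing the human receptor were seeded at 1500 cells/well, incubated overnight at 37 degrees C in 5% CO2, then exposed to library compounds with dopamine controls for 90 minutes at 37 degrees C before luminescent detection.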
TGFb SMAD3 inh = qHTS for Inhibitors of TGF-b | 1.2% of 410,000 active | HepG2 CAGA-GFP TGF-b/SMAD3 reporter, GFP fluorescence, 18 h; TGF-beta stimulated, 500 pg/mL final | Potency, µM (titrated, usually from 46.1 µM), for the others: at the highest dose activity, negative = inhibition, usual class: inhibitors; further: potency means the concentration at half of the fitted maximal effect; on the % scale 0 is the no-effect control and ±100 the full control effect; nearly all actives have a fitted effect of over 65% in size
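Inhibition was scored as loss of TGF-beta-induced (500 pg/mL final, 18 hours, 37 degrees C) GFP in HEPG2 cells carrying a CAGA-GFP reporter, in DMEM with 1% FBS. Well GFP was summed per cell; Activity was normalised to unstimulated and stimulated DMSO wells, then concentration-response fitting.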
* = called active by the depositor; i = inactive; ? = inconclusive; / = no result shown; ! = not active in a repeat; [ ] = dose if it differs, or a comment. Unless noted, the call rests on the fitted dose curve; in most records, active means well fitted curve in the direction sought with a large enough effect; inconclusive means small, poorly fitted or top-dose-only effect, or another doubt; inactive means no such curve, though single readings can be large; an effect the other way counts as inactive or inconclusive.

SMILES | D3 ag | ATXN2 expr inh | S2 tox | HepG2 viability | DRD3 antagonist | TGFb SMAD3 inh
CCCCCCN1CCN(C2CN(Cc3cn(Cc4ccccc4)nn3)S(=O)(=O)C2)CC1 (stereo unspecified) | -10 | -1% | i | / | -51* | /
O=C(CCN1C(=O)COc2ccccc21)NCCN1CCN(c2cccc(Cl)c2)CC1 | -31 | ? | i | -33% | -69* | ?
Cn1c(CN2CCCC2)c(C#N)c2ccccc21 | -12 | / | ? | -2% | -86* | 9%
CCOC(=O)c1ccc(N2C(=O)c3[nH]nc(-c4ccc(OCC)cc4)c3C2c2ccc(OC)cc2OC)cc1 (stereo unspecified) | -9 | -5% | i | -16% | / | ?
CCOC(=O)[C@H](CS)NCCN[C@@H](CS)C(=O)OCC | 0 | / | / | / | / | /
COc1ccc(CN2CCC(C(=O)NC(C)c3cccc4ccccc34)CC2)cc1 (stereo unspecified) | -10 | 0% | i | -14% | ? | 9%
O=C(Nc1cnn(Cc2ccc(F)cc2)c1)C(c1ccccc1)c1ccccc1 | -4 | -29% | i | -5% | -14 | 13µM*
O=C(O)CSCC(=O)N(c1ccccc1)c1ccccc1 | 7 | -17% | i | 23% | 6 | 3%
C=CCn1c(SCC(=O)c2[nH]c(C)c(C(=O)OCC)c2C)nc2scc(-c3ccc(OC)c(OC)c3)c2c1=O | -4 | 28µM* | / | -15% | -15 | ?
Cc1ccccc1CC1CCN(CCCNC(=O)Nc2ccccc2)CC1 | -5 | / | i | -26% | -83* | 2%
N#Cc1c(NC(=O)c2ccccc2Cl)n(Cc2ccccc2)c2nc3ccccc3nc12 | -3 | -39% | i | -27% | ? | 7.9µM*
CCOC(=O)CN[C@@H](C(=O)N1CC[C@H]1C(=O)NCc1ccc(/C(N)=N/O)cc1)C1CCCCC1 | 4 | / | i | / | / | /
O=C(c1[nH]c(C(F)(F)F)nc1-c1ccccc1)N1CCCN(Cc2ccc(F)cc2)CC1 | 6 | 8% | i | 3% | 29 | 0%
O=C(Nc1ccccn1)c1csc2c1CCCC2 | -2 | 57% | i | -15% | -3 | -19%
O=C(CSc1cn(CC(=O)N2CCCC2)c2ccccc12)Nc1ccccc1C(F)(F)F | 10 | / | / | -6% | / | 0%
COc1cc(NC(=S)NCCC(c2ccccc2)c2ccccc2)c(OC)cc1Cl | 0 | -3% | i | 0% | -11 | ?
O=C(NCc1cccc(C(F)(F)F)c1)c1[nH]c(C(F)(F)F)nc1-c1ccccc1 | -10 | ? | ? | -43% | -63* | ?
CC(C)c1ccc(C(=O)NCCCN2CCN(CCCNC(=O)c3ccc(C(C)C)cc3)CC2)cc1 | -5 | -14% | ? | 18µM* | 4 | 14µM*
Cc1ccc(Cn2c(C)c(CNCc3ccc(OC(C)C)cc3)c(C(=O)O)c2C)cc1 | -9 | -6% | i | -6% | / | 4%
Fc1ccc(Nc2c3c(nc4nncn24)CCC3)cc1 | 3 | / | / | -1% | / | /
Cc1nc([N+](=O)[O-])cn1CC(O)c1ccc2c(c1)OCCCO2 (stereo unspecified) | / | / | / | 1% | / | -10%
Cc1c(C#N)c(NC(=O)CCl)n(Cc2cccs2)c1C | 0 | ? | / | -81% | -12 | 13µM*
COc1ccc(CCN(C)CCCOc2ccc(S(=O)(=O)c3[nH]c4ccccc4c3C(C)C)cc2)cc1OC | / | -17% | / | / | / | /
CN1C(C(=O)c2ccccc2)=C(N)c2ccccc2S1(=O)=O | 3 | -9%[11.3 µM] | i | 0% | -1 | -10%
Cc1c(O)ccc2c3c(c(=O)oc12)CCCC3 | 1 | -7% | i | -1% | 12 | 0%
SMILES | D3 ag | ATXN2 expr inh | S2 tox | HepG2 viability | DRD3 antagonist | TGFb SMAD3 inh
O=C(NCC(c1ccco1)N1CCCCC1)c1cc2c(s1)CCCC2 (stereo unspecified) | -24 | 6% | i | -47% | -75* | -7%
NC(=S)NN=C1c2ccccc2-c2cc(Br)ccc21 | -1 | ? | ? | 2% | ? | 2.8µM*
CCCCCn1c(=N)n(CC(O)COc2ccccc2OC)c2ccccc21 (stereo unspecified) | -6 | 28µM*! | 28µM* | -84% | ? | 11µM*
CCC(C)c1ccccc1OCCCN(C)Cc1ccccc1 (stereo unspecified) | -16 | -6% | i | -1% | -60* | -18%
CCC1CN(CCNC(=O)C2CCCCN2C)Cc2cc(OC)ccc2O1 (stereo unspecified) | / | / | i | / | / | /
CC(CCC(C)C(C)(C)C)[C@@H]1CC[C@H]2C3C[C@H](OS(O)(=S)=S)[C@H]4C[C@H](OS(O)(=S)=S)[C@@H](OS(O)(=S)=S)C[C@]4(C)[C@H]3CC[C@]12C (stereo partly specified) (tested in a mixture with another compound) | -10 | ? | 18µM* | 16µM* | -83* | ?
COc1cc2c(cc1OC)CN(Cc1ccc(C)cc1)CC2 | -10 | -16% | i | -15% | -80* | 2%
COc1ccc(S(=O)(=O)NCCc2ccccc2)cc1OC | -3 | -12% | i | 0% | 9 | -14%
C=CCN=c1scc(-c2ccc3c(c2)NC(=O)CO3)n1/N=C(\C)c1ccccn1 | -16 | ? | i | -42% | -53* | 11µM*
CCOc1ccc(CCN2C(=S)N([C@@H](Cc3ccccc3)CN3CCCC3CN3C(=S)NC[C@@H]3Cc3ccccc3)C[C@@H]2Cc2ccc(O)cc2)cc1 (stereo partly specified) | -8 | -2% | ? | / | -13 | /
CN(CCNC(=O)c1ccc(/C=N/O)nc1)Cc1ccccc1 | -31 | -6% | i | -20% | -76* | -26%
COc1cc(C(=O)N2CCN(C/C=C/c3ccccc3)CC2)cc(OC)c1OC | 33* | -5% | i | 0% | 29 | -24%
CCCOc1ccc(C(=O)Nc2cc(-c3nc4ccccc4[nH]3)ccc2C)cc1 | 1 | -3% | ? | -1% | / | -7%
CS(=O)(=O)c1ccc(C(=O)OCC(=O)NC(=O)C2COc3ccccc3O2)cc1[N+](=O)[O-] (stereo unspecified) | 1 | 7% | ? | -23% | -21 | -1%
CCCc1nc2ccccc2n1C(CC)C(=O)NC(C)(C)C (stereo unspecified) | -2 | / | / | / | 4 | /
